Source: PubChem BioAssay
Shiga toxin inh – A qHTS for Small Molecule Inhibitors of Shiga Toxin. actives 9.2% (n = 290,000). Vero cells, Shiga toxin protein synthesis inhibition reporter. inhibition, % at 38.7 µM; in the data active = inhibition mostly above about 28%, no sharp cut-off; inactive = mostly below about 43%
Pf growth 96h – Primary qHTS for delayed death inhibitors of the malarial parasite plastid, 96 hour incubation; Potency, µM (highest dose often 28.7 µM), actives largely listed as inhibitors; P. falciparum luciferase reporter growth, 96 h; actives 6.9% (n = 320,000)
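Two-generation exposure (96 h) targets delayed-death phenotype. Reporter parasites carrying integrated firefly luciferase, in red cells at 2% hematocrit and 0.05% parasitemia final, kept at 37 C, 5% CO2; luminescence loss indicates inhibition.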
Pf growth 48h – Primary qHTS for delayed death inhibitors of the malarial parasite plastid, 48 hour incubation. P. falciparum luciferase growth in erythrocytes, 48 h. Potency, µM (doses to about 28.7 µM), usual class: inhibitors. actives 5.9% (n = 310,000)
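Luciferase-expressing parasites in RBCs, 2% Hct / 0.1% parasitemia final; RPMI 1640 + 0.5% Albumax; 37 C, 5% CO2, one generation; luminescence read-out, lower signal = inhibition.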
LmPK inhibitor – qHTS Assay for Inhibitors of Leishmania Mexicana Pyruvate Kinase (LmPK); Potency, µM (top dose mostly 57.5 µM), hits mostly inhibitors; actives 0.37% (n = 290,000); purified LmPK, Kinase-Glo ATP luminescence, 1 h
Target sequence (Q27686 whole entry, looked up): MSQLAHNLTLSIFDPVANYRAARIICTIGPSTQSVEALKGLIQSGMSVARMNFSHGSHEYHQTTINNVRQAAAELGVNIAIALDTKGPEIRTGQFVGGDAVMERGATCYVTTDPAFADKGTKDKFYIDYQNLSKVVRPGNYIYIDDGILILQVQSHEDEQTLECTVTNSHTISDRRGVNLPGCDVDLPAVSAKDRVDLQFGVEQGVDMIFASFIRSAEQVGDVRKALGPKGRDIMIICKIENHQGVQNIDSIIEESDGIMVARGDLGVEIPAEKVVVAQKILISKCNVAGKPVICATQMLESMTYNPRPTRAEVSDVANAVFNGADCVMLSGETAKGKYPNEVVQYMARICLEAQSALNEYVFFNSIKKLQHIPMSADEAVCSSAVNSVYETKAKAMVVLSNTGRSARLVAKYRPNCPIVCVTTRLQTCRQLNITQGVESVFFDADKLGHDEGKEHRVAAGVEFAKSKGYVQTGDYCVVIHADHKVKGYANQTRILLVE
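0.1 nM LmPK, 0.5 mM PEP, 0.1 mM ADP; 50 mM imidazole pH 7.2, 7 mM MgCl2, 50 mM KCl; 1 h RT. Kinase-Glo luminescence readout, normalized to no-enzyme (full inhibition) and uninhibited wells.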
CHX counter – Cycloheximide Counterscreen for Small Molecule Inhibitors of Shiga Toxin | cell reporter, cycloheximide protein synthesis inhibition counterscreen | max response, % | actives 12% (n = 300,000); in the data active = max response mostly above about 13%, no sharp cut-off; inactive = mostly below about 14%; also: read at 38.3 µM for the half of the compounds with a filed dose
Large screens that a line does not name were inactive. Shown are actives, neighbours in structure and some others; about 22% of the full set was active somewhere. Unless noted, calls follow the shape of the dose curve; as a rule, active = well fitted inhibition curve with a large enough effect; inconclusive = small, poorly fitted or top-dose-only effect, or another doubt; inactive = no such curve, though single readings can be large or run the other way.

COc1ccc(-c2nc(NC(=O)Cn3c(=O)oc4ccccc43)sc2C)cc1	Pf growth 96h inconclusive
COc1ccc(O)c(CN2CCCC(C(=O)c3ccccc3SC)C2)c1 (stereo not drawn)	Pf growth 48h 5.2µM
Cc1nc(C)c(C(=O)OCC(=O)NCc2ccccc2)s1	none (no result: Shiga toxin inh, LmPK inhibitor, CHX counter)
O=C(NOC(=O)c1c(F)cccc1Cl)c1ccc(Cl)c(Cl)c1	Shiga toxin inh 46.1, CHX counter 30.5 (no result: Pf growth 48h)
CN(C)C(=O)CN1CCN(Cc2nc(CC3CC3)no2)CC1	none
CN(C)S(=O)(=O)c1cccc(NC(=O)/C=C/c2ccc(S(=O)(=O)N3CCOCC3)cc2)c1	Pf growth 96h inconclusive, Pf growth 48h 8.3µM (no result: Shiga toxin inh, LmPK inhibitor, CHX counter)
CCN(CC)C(CNC(=O)CSc1nnnn1-c1c(C)cccc1C)c1ccco1 (stereo not drawn)	Pf growth 48h inconclusive (no result: Shiga toxin inh, LmPK inhibitor, CHX counter)
O=C(N/C(=C/c1ccc(Br)cc1)c1nc2ccccc2[nH]1)c1ccco1	Shiga toxin inh 51, CHX counter 15
CC(=O)Oc1cccc(/C=c2\sc3nc(-c4ccco4)nn3c2=O)c1	Pf growth 96h inconclusive
O=C(O)c1cc2n(n1)C(C(F)(F)F)CC(C1CC1)N2 (stereo not drawn)	Pf growth 48h 2.1µM
CCOC(=O)c1sc(N=NC2=C(O)CC(C)(C)CC2=O)c(C(=O)OCC)c1C	none
CN(C)C1C(=O)C(C(N)=O)=C(O)C2(O)C(=O)C3=C(O)c4c(O)cccc4C(C)(O)C3C(O)C12 (stereo not drawn)	Pf growth 96h 2.62µM, Pf growth 48h inconclusive
O=C(Nc1cccc(Cl)c1)c1ccccc1NC(=O)C1CCCCC1C(=O)O (stereo not drawn)	CHX counter 20.8
C=C1c2cccc(O)c2C(O)=C2C(=O)[C@@]3(O)C(O)=C(C(N)=O)C(=O)[C@@H](N(C)C)[C@@H]3[C@@H](O)[C@H]12	Pf growth 96h 1.28µM, Pf growth 48h 3.22µM (no result: Shiga toxin inh, LmPK inhibitor, CHX counter)
Cc1onc(-c2c(Cl)cccc2Cl)c1COC(=O)c1ccc(Cl)cc1	Pf growth 96h 13.1µM, Pf growth 48h inconclusive
O=C(c1ccc(-c2ccccc2)cc1)C1CCCN(Cc2ccn[nH]2)C1 (stereo not drawn)	Pf growth 96h inconclusive
C[C@@H]1c2cccc(O)c2C(O)=C2C(=O)[C@@]3(O)C(O)=C(C(N)=O)C(=O)[C@@H](N(C)C)[C@@H]3[C@@H](O)[C@@H]21	Pf growth 96h 1.51µM, Pf growth 48h 7.57µM (no result: Shiga toxin inh, LmPK inhibitor, CHX counter)
COc1cc(NC(=O)c2cccs2)c(C(=O)OCC(=O)NC(=O)NC(C)(C)C)cc1OC	none (no result: Pf growth 48h)
O=S(=O)(NCc1ccccc1)NCc1ccc(Cl)cc1Cl	none
c1ccc(CCCNc2ncccn2)cc1	Shiga toxin inh active, Pf growth 96h 3.3µM, CHX counter 32
CC(C)NC[C@@H](O)COc1cccc2ccccc12	Pf growth 96h inconclusive, Pf growth 48h 9.28µM (no result: Shiga toxin inh, LmPK inhibitor, CHX counter)
C=CCN=C1N[C@@H](c2ccc(Br)cc2)C(C(=O)OC)=C(C)N1Cc1ccccc1	Pf growth 96h inconclusive, Pf growth 48h inconclusive
Clc1cccc(CSc2nnc(-c3c[nH]c4ccccc34)o2)c1	CHX counter 9.8 (no result: Pf growth 48h)
Clc1ccc(COc2cccc(CNCc3ccncc3)c2)cc1	Pf growth 96h inconclusive
CCCCNC(=O)C1CC(=O)N(CCc2ccc(C)cc2)C1 (stereo not drawn)	none
C=CCc1ccccc1OCC(O)CNC(C)C (stereo not drawn)	Pf growth 96h inconclusive, Pf growth 48h 13.5µM
COc1ccc(C2=C/C(=C\c3cccc(OC(C)=O)c3)C(=O)O2)cc1	Pf growth 96h inconclusive, CHX counter 24
CN(CC(=O)NCc1ccccn1)S(=O)(=O)c1ccc(Br)cc1	none
O=C(Nc1ccc(F)cc1)c1ccccc1NC(=O)C1CC=CCC1C(=O)O (stereo not drawn)	Pf growth 96h inconclusive
Cn1c(-c2ccc3c(c2)OCO3)c(C(=O)O)c(=O)c2ccccc21	none
